# PubChem BioAssay AID1745850 (National Center for Advancing Translational Sciences (NCATS), 2022)
# About 260 (12%) of roughly 2,100 compounds were called active. Inconclusive results (about 58%) are left out. Calls follow the shape of the dose curve; as a rule, active = well fitted cell-killing curve with a large enough effect; inconclusive = small, poorly fitted or top-dose-only effect, or effect the other way; inactive = flat fitted curve, though single readings scatter. This is one part of the list. Where a call stands in place of a potency, no number is given.
# Assay: Viability Counterscreen for Confirmatory qHTS for Inhibitors of ATXN expression; also: nearly all actives have a fitted effect of over 50% in size
# Settings: HEK-293 ATXN2-luc cells viability, CellTiter-Fluor, 24 h
# Method in brief: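 Luminescence read-out (SteadyGlo, 5 min) followed a 30 min Gly-Phe-AFC (25 uM final) viability fluorescence read. ATXN2-luciferase reporter cells were exposed 24 h to a dilution series. Medium-only wells served as the 100% inhibition reference.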
# Potency is read from the fitted curve at half-maximal effect.
row,SMILES,Potency
1,COc1cc2ccnc(Cc3cccc(OC)c3OC)c2cc1OC,inactive
2,CC(O)(c1ccccc1)c1nc(-c2ccncc2)cs1 (stereo not given),inactive
3,Cc1ccc(/C=C2/CNC/C(=C/c3ccc(C)cc3)C2=O)cc1,11.2 µM (active)
4,NC(=S)N1OC[C@@H]2COc3ccc4ccccc4c3[C@@H]21,inactive
5,O=C(Nc1cnn(C23CC4CC(CC(C4)C2)C3)c1)c1cnn2c(C(F)(F)F)cc(-c3ccco3)nc12,35.5 µM (active)
6,COC(=O)[C@H]1C[C@H](OC(=O)NC2CC2)[C@@]2(O)CN(S(=O)(=O)c3ccc(C)cc3)CC2[C@H]1C(=O)OC (stereo not given in full),inactive
7,NC(=O)c1cccc(Nc2nc(C(N)Cc3ccc(C(F)(F)F)cc3)cs2)n1 (stereo not given),inactive
8,Cc1cccc(NC(c2ccc(C)s2)c2ccc3ccc(C)nc3c2O)n1 (stereo not given),25.1 µM (active)
9,Cc1ccc(-c2nc3ccc(Cl)cn3c2CC(C)(C)C)cc1,inactive
10,CN(C)CCNc1cccc2sc3ccc(O)cc3c(=O)c12,22.4 µM (active)
11,CCN(CC)CCCNc1nc2ccccc2c2nc(-c3ccncc3)nn12,25.1 µM (active)
12,CCC(=O)OC1(C(C)=O)CCC2C3CCC4=CC(=O)CCC4(C)C3CCC21C (stereo not given),inactive
13,CC(C)N(Cc1ccccc1)C(=O)/C=C/c1ccccc1[N+](=O)[O-],inactive
14,CCn1c(COc2ccccc2C)nnc1SCC(=O)N1CCN(c2ccccc2)CC1,inactive
15,O=C(N/N=C\c1ccc([N+](=O)[O-])s1)c1cncc(Br)c1,11.2 µM (active)
16,Nc1ccc(OC(=O)Nc2ccc(O)cc2)cc1,inactive
17,CCCNC(=O)c1ccc2c(=O)c(O)c(-c3cccc(Br)c3)[nH]c2c1,inactive
18,COc1ccc(Oc2c(Cl)cnn(-c3ccccc3)c2=O)cc1,3.16 µM (active)
19,NC(Cc1ccc(F)cc1)c1csc(Nc2cc(NCc3ccco3)ncn2)n1 (stereo not given),inactive
20,CCCCCC(=O)N/N=C(\C)c1ccccn1,inactive
21,O=C(NNCc1ccccc1)c1ccccc1,inactive
22,Cn1cccc1/C=N/N1CCN(Cc2ccccc2Cl)CC1,inactive
23,CCC(C)Sc1cc(C(F)(F)F)c(C(=O)Nc2ccc(Cl)cc2)cn1 (stereo not given),inactive
24,COc1ccc(C2CC(c3cccc(Br)c3)=NN2c2ccc(S(N)(=O)=O)cc2)cc1 (stereo not given),inactive
25,COc1cccc(/C=N/n2c(N)c(S(=O)(=O)c3cccs3)c3nc4ccccc4nc32)c1OC,22.4 µM (active)

row,SMILES,Potency
1,O=C(N/N=C\c1c(O)ccc2ccccc12)c1ccc(S(=O)(=O)N2CCCCC2)cc1,inactive
2,c1ccc(COc2ncnc3c2ncn3CCCN2CCN(Cc3cccc4ccccc34)CC2)cc1,25.1 µM (active)
3,O=C(NC(Nc1nc2ccc([N+](=O)[O-])cc2s1)(C(F)(F)F)C(F)(F)F)c1ccccc1,2.24 µM (active)
4,O=C(NNC(=O)c1csc(-c2cnccc2C(F)(F)F)n1)c1ccc(C(F)(F)F)cc1,inactive
5,Cc1ccc(Nc2c(-c3ccccn3)nc3cccc(C)n23)cc1,8.91 µM (active)
6,Cc1cc(O)c(C(C)C)cc1N=Cc1ccc(N(C)C)cc1,inactive
7,Cc1ccc(SC2=C(Sc3ccc(C)cc3)C(=O)c3ccccc3C2=O)cc1,inactive
8,COc1ccc(N=Cc2cc3c(cc2O)OC(N)=C(C#N)C3c2ccccc2)cc1 (stereo not given),inactive
9,Cc1onc(-c2ccccc2)c1C(=O)Nc1ccc(S(=O)(=O)NC(C)(C)C)cc1,inactive
10,Cc1cccc(NC(=O)CCC(=O)N/N=C/c2ccc(O)cc2O)c1,inactive
11,COc1ccc(NC2=NCC(Cc3ccc(Br)cc3)S2)cc1 (stereo not given),inactive
12,COc1ccc2nc(C)c3c(c2c1)OC(C(C)(Cl)Br)C3 (stereo not given),inactive
13,O=[N+]([O-])c1ccc(O)c(/C=N\N=C2c3ccccc3-c3ccccc32)c1,12.6 µM (active)
14,CCN(CC)C(=O)C1=C(C)N(CCC2=CCCCC2)C(=O)C(CC(=O)NC(c2ccccc2)c2ccccc2)C1 (stereo not given),inactive
15,Cc1cccc(OCCSc2nc3ncnc(N)c3[nH]2)c1,inactive
16,CCCC(=O)NC(c1ccc(C(C)C)cc1)c1ccc2cccnc2c1O (stereo not given),inactive
17,Cc1cc(C)cc(OCC(=O)NNC(=S)NC(=O)C2CC2)c1,inactive
18,Oc1c(C(Nc2nccs2)c2ccc(C(F)(F)F)cc2)ccc2cccnc12 (stereo not given),15.8 µM (active)
19,CC(=O)Oc1ccc(C23c4ccccc4C2(OC(C)=O)c2cc(OC(C)=O)ccc23)cc1 (stereo not given),28.2 µM (active)
20,Cc1nc(-c2ccc(Cl)cc2)sc1C(=O)NN,inactive
21,O=C(NC(c1ccccc1)c1c(O)ccc2ccccc12)c1ccccc1Cl (stereo not given),inactive
22,COc1ccc(N2C3=C(CC4=C2CC(C)(C)CC4=O)C(=O)CC(C)(C)C3)cc1,inactive
23,CC1CCCCC1NC(=O)/C(C#N)=C/C=C/c1ccccc1[N+](=O)[O-] (stereo not given),2.82 µM (active)
24,OC1(c2ccc(Br)cc2)CCNCC1,inactive
25,Cc1noc2ncnc(N3CCN(c4cccc(Cl)c4)CC3)c12,inactive

row,SMILES,Potency
1,CN(CCc1ccccc1)c1cc2c(c3c1ccn3C)C1CCC2O1 (stereo not given),inactive
2,COc1cccc(NC(=O)/C=C/c2ccc(S(=O)(=O)N3CCOCC3)cc2)c1,inactive
3,COc1cc(OC)cc(-c2cc3nc(C)c(CCC(=O)O)c(C)n3n2)c1,inactive
4,CCOC(=O)[C@H]1[C@H]2COc3ccc(OC)cc3[C@@H]2N2C(=O)c3cc(OC)c(OC)cc3NC(=O)[C@@]12C,inactive
5,Cc1ccc(N=Nc2ccc(O)c3ncccc23)cc1,10 µM (active)
6,CC(C)Nc1nc(NC(C)C)nc(N(C#N)CCOc2ccc(Cl)cc2Cl)n1,inactive
7,O=c1c2ccccc2sc2c(CO)ccc(NCCN3CCCCC3)c12,22.4 µM (active)
8,COc1ccc(C(NC(C)=O)c2cc(Cl)c3cccnc3c2O)cc1OC (stereo not given),10 µM (active)
9,Cn1c(SCC(=O)N/N=C/c2ccc([N+](=O)[O-])s2)nnc1-c1ccccc1,22.4 µM (active)
10,O=C(C1CCC(CNS(=O)(=O)c2cccc3nsnc23)CC1)N1CC=C(c2ccccc2)CC1 (stereo not given),inactive
11,Cc1cc(C)n(-c2ccc(C(=O)N3CCN(S(=O)(=O)c4cccc(Br)c4)CC3)cc2)n1,inactive
12,COc1cc2cc(C(=O)NC(C)c3cccc4ccccc34)c(N)nc2cc1OC (stereo not given),inactive
13,O=C(N/N=C/c1cc([N+](=O)[O-])ccc1O)c1ccc(COc2ccc3c(c2)CCC3)o1,11.2 µM (active)
14,COc1ccccc1NC(=O)Nc1nc(CC(=O)N2CCN(c3ccccc3)CC2)cs1,inactive
15,O=C(Nc1nccs1)c1cccc(N2C(=O)c3cccc4c([N+](=O)[O-])ccc(c34)C2=O)c1,inactive
16,CC[n+]1c(/C=C/c2c[nH]c3ccccc23)ccc2cc(C)ccc21,15.8 µM (active)
17,O=C(N/N=C/c1cc(Cl)ccc1O)c1cccnc1,inactive
18,CCn1c2ccccc2c2cc(NC(=O)COC(=O)c3ccccc3F)ccc21,inactive
19,Cc1ccc2nc(-c3ccccc3)nn2c1,inactive
20,COc1ccc(/C=N/Nc2cc(N3CCCC3)nc(N3CCCC3)n2)cc1,3.16 µM (active)
21,O=C(Nc1cccc(C(F)(F)F)c1)Oc1ccc(Cl)c2cccnc12,inactive
22,COc1ccc(N2CCN(c3cc(C)nc4ccc(OC)cc34)CC2)cc1,inactive
23,O=C(NCC1CC1)c1ccc2c(c1)S(=O)(=O)c1cc(Cl)ccc1C2=O,inactive
24,CN(C)c1ccc2c(c1)OC(N)=C(C#N)C2c1cccc(F)c1 (stereo not given),inactive
25,Cc1c(CC(=O)NCCCC(=O)O)c(=O)oc2cc3c(cc12)CCC(C)(C)O3,inactive

row,SMILES,Potency
1,CCc1nc2ccccc2c(C(=O)OCC(=O)Nc2ccc(NC(C)=O)cc2)c1C,inactive
2,COc1cc2nc(CN(C)Cc3ccc(SC)cc3)[nH]c(=O)c2cc1OC,inactive
3,O=C(NC(c1ccccc1)c1ccc2ccccc2n1)C1CCN(CCOc2ccc(Cl)cc2Cl)CC1 (stereo not given),25.1 µM (active)
4,COc1ccc(OC)c(C(=O)/C=C/c2ccccc2C(F)(F)F)c1,inactive
5,CCC(=O)c1ccc(OCC(O)CN(CCc2ccccc2)Cc2ccccc2)cc1 (stereo not given),inactive
6,COc1cc(C(=O)N/N=C(\c2ccccc2)c2ccccn2)cc(OC)c1OC,2.24 µM (active)
7,COc1ccc(-c2cc(NC=O)c3ncc(-c4cccc(C(=O)NCCN(C)C)c4)n3c2)cc1,inactive
8,Cc1cc(C)c(C(=O)N2CCCC(N3CCN(c4cccc(C(F)(F)F)c4)CC3)C2)o1 (stereo not given),inactive
9,CCOC(=O)C1CCN(c2ncnc3c2cnn3-c2ccc(Cl)cc2)CC1,inactive
10,Cc1nc2ccc(NC(=O)c3cccc(S(=O)(=O)N(C)c4ccccc4)c3)cc2s1,3.16 µM (active)
11,O=C(Nc1nonc1-c1ccc(Cl)cc1)c1ccccc1,inactive
12,NS(=O)(=O)c1ccc(N2N=C(c3ccc(Br)cc3)CC2c2ccc(F)cc2)cc1 (stereo not given),inactive
13,O=C(NC(Nc1ncc(S(=O)(=O)c2ccc([N+](=O)[O-])cc2)s1)(C(F)(F)F)C(F)(F)F)c1ccc(Cl)cc1,10 µM (active)
14,CCCCC(=O)N(CCOC)c1nnc(-c2ccccc2C)s1,inactive
15,O=C(CN1C(=O)c2ccccc2S1(=O)=O)N1CCc2ccccc21,inactive
16,CCCCC(=O)NC(c1ccc(Cl)cc1Cl)c1ccc2cccnc2c1O (stereo not given),inactive
17,CCOC(=O)c1c(C)sc2c1N(C(=O)CN(CC)CC)c1cc(Cl)ccc1S2,22.4 µM (active)
18,CCOc1cc(C=C(C(=O)OC)C(=O)OC)ccc1OCc1ccc([N+](=O)[O-])cc1,28.2 µM (active)
19,CNc1ccc(Br)cc(C(=O)/C=C/c2ccc3c(c2)OCO3)c1=O,inactive
20,Cn1c(-[n+]2c(-c3ccccc3)cc(-c3ccccc3)cc2-c2ccccc2)nc2c([N+](=O)[O-])cccc21,inactive
21,COc1ccc(CNC(=O)CSc2nc(-c3ccccc3)cc(-c3cccs3)c2C#N)cc1,inactive
22,O=S(=O)(c1ccc2nc(COc3ccc(Cl)cc3Cl)[nH]c2c1)N1CCOCC1,inactive
23,COc1cc2c(C(=O)N3CCOCC3)c(CSc3ccccc3)n(C)c2cc1Br,inactive
24,CCOC(=O)c1ccc(NC(=O)c2nc[nH]c2C(=O)N[C@H](C)c2ccccc2)cc1,inactive
25,COc1ccc(Cc2nnc(N/N=C/c3ccccc3O)[nH]c2=O)cc1OC,4.47 µM (active)
